Assay results from PubChem BioAssay (Tox21).
Calls of active or inactive are those of the source. Calls follow the shape of the dose curve; as a rule, active = well fitted curve in the direction sought with a large enough effect in the repeat runs; inconclusive = weak or mixed curves; inactive = flat fitted curve, though single readings scatter.

Assay: qHTS assay to test for compound auto fluorescence at 460 nm (blue) in HepG2 cells (AID 720687)
Conditions: autofluorescence 405/460 nm, 1 h; series mostly up to 91.3 µM
Excerpt: U.S. Tox21 Program National Center for Advancing Translational Sciences [NCATS] NIH Chemical Genomics Center [NCGC] U.S. Environmental Protection Agency [EPA] National Institutes of Environmental Health Sciences [NIEHS] National Toxicology Program [NTP] U.S. Food and Drug Administration [FDA] Tox21 Assay Overview: Compound auto fluorescence often interferes with screening of the compound library against various biological targets and signaling pathways. Some of these compounds may have fluorophoric properties. Such properties may interfere with the assay outputs resulting in false positives and/or negatives. To decrease such complications and ensure the compound activities are relevant in terms of biological response, the Tox21 10K compound library was screened for auto fluorescence. From the fluorophores used as reporter signals in our screening assays, the auto fluorescence equivalencies of compounds against three fluorophores have been evaluated: Triamterene, Fluorescein and Rose Bengal sodium for blue, green and red fluorescence, respectively. The fluorescence intensities were measured using Excitation/Emission wavelengths at 405/460nm, 485/535nm and 540/590nm for blue, green and red labels, respectively. This assay includes the blue fluorescence data.
Tox21 Assay Protocol Summary: 2,000 HepG2 cells in 5 uL of culture medium (MEM containing 10% FBS) per well were dispensed into black wall/clear bottom 1536-well plates using a Multidrop Combi Dispenser (ThermoFisher Scientific, Waltham, MA). The assay plates were incubated overnight at 37 C to allow cell attachment to the well bottom, followed by the transfer of 23 nL compound or DMSO vehicle by a pintool work station (Kalypsys , San Diego, CA). After the assay plates were incubated for 1 hr at 37 C and 5% CO2, fluorescence intensities in the assay plates were measured by an Envision (PerkinElmer, Shelton, CT) plate reader using three labels for measuring blue, green and red fluorescence at […] 460, 535 and 590 nm respectively.

SMILES	outcome
Clc1cc(Cl)c(Cl)cc1Cl	inactive
CCCCC(CC)COC(=O)CCCCCCCC(=O)OCC(CC)CCCC (stereo not given)	inactive
CCOC(=O)[C@H](CCc1ccccc1)N[C@@H](C)C(=O)N1Cc2ccccc2C[C@H]1C(=O)O	inactive
O=C1CCCCC1	inactive
CC(=O)Nc1ccc(C(=O)O)cc1	inactive
CCC(C)C=O (stereo not given)	inactive
OC1CCCC1	inactive
CCCCCCOC(C)=O	inactive
Cc1cc(NS(=O)(=O)c2ccc(N)cc2)no1	inactive
CC(C)n1c(/C=C/[C@@H](O)C[C@@H](O)CC(=O)O)c(-c2ccc(F)cc2)c2ccccc21	inactive
O=C1N=C(O)CN1/N=C/c1ccc(-c2ccc([N+](=O)[O-])cc2)o1	inactive
Oc1ccc2ccccc2c1	inactive
CS(=O)(=O)Nc1ccc([N+](=O)[O-])cc1Oc1ccccc1	inactive
Cc1cc(=O)[nH]c(C(C)C)n1	inactive
O=Nc1ccc(O)cc1	inactive
Oc1c(Cl)cc(Cl)c(Cl)c1Cl	inactive
Nc1cc(-c2ccncc2)c[nH]c1=O	inactive
CNC[C@H](O)[C@@H](O)[C@H](O)[C@H](O)CO	inactive
CCCCC(CC)COC(=O)/C=C\C(=O)OCC(CC)CCCC (stereo not given)	inactive
C[C@@H](O)[C@H]1C(=O)N2C(C(=O)O)=C(S[C@@H]3CN[C@H](C(=O)N(C)C)C3)[C@H](C)[C@H]12	inactive

SMILES	outcome
NCCc1ccc(O)c(O)c1	inactive
O=[N+]([O-])C(CO)(CO)CO	inactive
CCCCCCCCCCCCN	inactive
Oc1ccc2ccccc2c1N=Nc1ccccc1	inactive
O=C(c1ccc(O)cc1)c1ccc(O)cc1O	inactive
Oc1ccc(OCc2ccccc2)cc1	inactive
CCCCOCCOCCOC(=O)CCCCC(=O)OCCOCCOCCCC	inactive
Cc1cc(O)c2c(c1)C(=O)c1cc(O)cc(O)c1C2=O	inactive
C=C(C)C(=O)OCCCCCCCCCCCC	inactive
O=C(O)c1ccc([N+](=O)[O-])cc1	inactive
OC[C@@H](O)[C@H](O)[C@H](O)[C@@H](O)CO	inactive
C=C(C)C(=O)OCCCCCC	inactive
CCCCCCCCCCC=CC1CC(=O)OC1=O (stereo not given)	inactive
CC1(C)CC(N=C=O)CC(C)(CN=C=O)C1 (stereo not given)	inactive
CC(C)(C)C(=O)C1C(=O)c2ccccc2C1=O	inactive
NC(=O)NNc1ccccc1	inactive
O=c1c(-c2ccc(O)cc2)coc2cc(O)ccc12	inactive
CCCCOCCO	inactive
C=C(C#N)C(=O)OCC	inactive
CC1COc2ccccc2N1C(=O)C(Cl)Cl (stereo not given)	inactive
